# Experimental data: PubChem BioAssay AID2216 (Broad Institute, 2009)
# The whole screen tested about 300,000 compounds, of which about 3,300 (1.1%) were called active. Roughly 6% stayed inconclusive and do not appear here.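 The calls were made as follows: active = more than half of the replicate wells show a fall in the fluorescence ratio signal beyond about 16% (limit read from the data, passing the limit was not always enough); inconclusive = exactly half of the replicate wells pass the set limit; inactive = fewer than half of replicates pass the limit.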 Only a selection was taken, and actives are over-represented in it overall.
# Test system: Ran GTPase (GTP-bound) - importin-beta complex
# Assay: inhibitors of RanGTP-importin-beta interaction, primary screen, biochemical, FRET, CFP-Ran, YFP-importin-beta, homogeneous (AID 2216);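 also: 0% = DMSO wells and 100% = Ran loaded with GDP instead of GTP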
# Details: cell-free CFP-Ran/YFP-importin-beta FRET ratio; hits give high values; concentration not given here
row,SMILES,inhibition
1,Cc1cc(-c2nnc(SCC(=O)Nc3ccc(S(N)(=O)=O)cc3)n2N)n[nH]1,0.809% (inactive)
2,COc1ccccc1C(=O)NCCC(=O)NN1C(=O)NC2(CCCCC2)C1=O,-3.94% (inactive)
3,O=C(NNc1c2ccccc2nc2ccccc12)c1cc2ccccc2cc1O,46.1% (active)
4,CCOc1ccc(CCNC(=O)COC(=O)C2CCN(c3ccc(C(F)(F)F)cn3)CC2)cc1OCC,0.153% (inactive)
5,O=S(=O)(Nc1ccc(O)c2ccccc12)c1ccc(OC(F)(F)F)cc1,2.4% (inactive)
6,COc1ccc(/C=N/Nc2cc(N3CCOCC3)nc(C)n2)c(OC)c1,-3.31% (inactive)
7,Oc1ccc(N=Cc2sc3ccccc3c2Cl)cc1,5.46% (inactive)
8,Cc1cc2nc3c(=O)n(Cc4ccccc4)c(=O)[nH]c3nc2cc1N,-261% (inactive)
9,CCOC(=O)c1cc2c(=O)n3ccccc3nc2n(CC(C)C)c1=NC(=O)c1c(-c2c(F)cccc2Cl)noc1C,94.5% (active)
10,Cc1cc(C)c(S(=O)(=O)NCC(c2ccc3c(c2)OCO3)N2CCOCC2)c(C)c1 (configuration not stated),2.24% (inactive)
11,COc1ccc(N=Nc2ccc(O)c(P(=O)(c3ccccc3)c3ccccc3)c2)cc1,-0.168% (inactive)
12,CCOc1ccc2nc(NCCNS(=O)(=O)c3ccccc3)c(C#N)cc2c1,127% (active)
13,O=C(CCC1CCCN(C(=O)c2ccc(F)c(F)c2)C1)N1CCN(c2ccccn2)CC1 (configuration not stated),2.85% (inactive)
14,COc1ccc(C)cc1NC(=O)CSc1ccc(Cl)cc1,27.5% (active)
15,O=C(CCNC(=O)c1ccc(Br)cc1)NCCCc1ccccc1,1.56% (inactive)
16,Cc1cc(C)c2nc(N3CCCC3)c(C#N)cc2c1,2.23% (inactive)
17,Cc1cc(Nc2ccccc2)n(C(=O)c2ccc(N)cc2)n1,11.7% (inactive)
18,Cc1ccc(C)c(-c2nnc(NC(=O)CS(=O)(=O)c3ccccc3)o2)c1,-0.829% (inactive)
19,CC(=O)N1CCc2c(sc(NC(=O)CCS(=O)(=O)c3ccc(C)cc3)c2C(N)=O)C1,32.8% (active)
20,Cc1nc2ccccc2c2oc(C(=O)NCC3CCCO3)cc12 (configuration not stated),4.76% (inactive)
21,N#CC1=C(N)Oc2cc(O)ccc2C1C1CCCCC1 (configuration not stated),140% (active)
22,CCCCn1c(N)c(N(CC(C)C)C(=O)CN(C)S(=O)(=O)c2ccc(F)cc2)c(=O)[nH]c1=O,6.85% (inactive)
23,N#CC1=C(N)Oc2c(sc3ccccc23)C1c1ccco1 (configuration not stated),54.7% (active)
24,COC(=O)C1=CN(Cc2ccc(OC)c(OC)c2)C=C(C(=O)OC)C1c1cccs1,-0.0693% (inactive)
25,COc1ccc(C2CC(c3cccs3)=NN2C(=O)CCC(=O)O)cc1OC (configuration not stated),-4.44% (inactive)

row,SMILES,inhibition
1,CCCn1nc(NS(=O)(=O)c2ccccc2)c2cc3cc(C)ccc3nc21,-1.51% (inactive)
2,COC(=O)[C@]1(C)N[C@H](c2ccc(-c3ccc(Cl)c(Cl)c3)cc2)[C@@H]2C(=O)N(C)C(=O)[C@@H]21,1.99% (inactive)
3,CCOc1ccc(-c2cc(C(=O)N/N=C/c3ccc(O)cc3)c3ccccc3n2)cc1,2.59% (inactive)
4,Cc1onc(-c2ccccc2Cl)c1C(=O)N(Cc1ccc(N(C)C)cc1)C(C)C,-1.47% (inactive)
5,CCOC(=O)c1cccc(NS(=O)(=O)c2c(C(=O)N3CCCCCC3)c(C)n(C)c2C)c1,-0.759% (inactive)
6,Cc1cccc(NC(=O)N2CCCCCC2)c1C,2.28% (inactive)
7,CC(=O)NC(CC(=O)Nc1cccc(S(=O)(=O)N2CCCC2)c1)c1ccccc1 (configuration not stated),0.238% (inactive)
8,NC(=O)c1c(NC(=O)c2ccccc2)sc2c1CCCC2,3.77% (inactive)
9,CCCNC(=O)c1c(N)n(-c2ccc(S(N)(=O)=O)cc2)c2nc3ccccc3nc12,12.3% (inactive)
10,C[C@@H]1O[C@@H](OC[C@H]2O[C@@H](Oc3c(-c4ccc(O)cc4)oc4cc(O)cc(O)c4c3=O)[C@H](O)[C@@H](O)[C@@H]2O)[C@H](O)[C@H](O)[C@H]1O,2.8% (inactive)
11,CCOC(=O)c1c(C)oc2cc(Br)c(OCC(N)=O)cc12,19% (active)
12,CCCc1nnc(NC(=O)c2cc(OC)cc(OC)c2)s1,162% (active)
13,Cc1cc(/C=N/Nc2ccc([N+](=O)[O-])cn2)c(C)n1-c1cccc(C(=O)O)c1,-1.11% (inactive)
14,O=C(NCc1ccc2c(c1)OCO2)c1c(O)nc2sccn2c1=O,-0.147% (inactive)
15,CC(C)C1C2=C(CC(C)(C)CC2=O)ON1c1ccccc1 (configuration not stated),26.1% (active)
16,CS(=O)(=O)c1ccc(C(=O)OCC(=O)NNC(=O)COc2ccc(Cl)cc2)cc1,-2.55% (inactive)
17,Nc1nonc1-c1nc2ccccc2n1Cc1ccc(F)cc1,3.99% (inactive)
18,CCOC(=O)/C(C#N)=C/c1ccc(N2CCCCC2)cc1,91% (active)
19,CCCOc1ccc(Cn2ccnc2)cc1[N+](=O)[O-],22.9% (active)
20,CC(C)c1cc(NCc2ccccn2)n2c(nc3ccccc32)c1C#N,51% (active)
21,CC(C)(C)c1ccc(C(=O)NCCC(=O)NCc2ccco2)cc1,1.67% (inactive)
22,COCCn1c(SC(C)C(=O)NC2CC2)nnc1-c1cccc(C)c1 (configuration not stated),-0.425% (inactive)
23,COc1cc2c(cc1OC)CN(CC(=O)Nc1ccc(F)cc1)CC2,16.9% (active)
24,Cc1ccnc(NC(=O)CNC(=O)c2ccccc2)c1,5.13% (inactive)
25,CCOc1ccc(S(=O)(=O)NCCSc2ccccc2)cc1,-0.375% (inactive)

row,SMILES,inhibition
1,CCCCN(C(=O)CCNC(=O)NC12CC3CC(CC(C3)C1)C2)c1c(N)n(CCCC)c(=O)[nH]c1=O,0.758% (inactive)
2,Cc1ccsc1C1C(C#N)=C(N)OC2=C1C(=O)CC(C)(C)C2 (configuration not stated),-0.947% (inactive)
3,COc1ccc2[nH]cc(/C=C(/C#N)S(=O)(=O)c3ccccc3)c2c1,-20.9% (inactive)
4,CCCN(CCC)CCNC(=O)c1cc2c(C)nc3ccccc3c2o1,0.401% (inactive)
5,Cc1ccc(C(=O)Nc2cccc3ncccc23)cc1[N+](=O)[O-],-5.75% (inactive)
6,CC12CCC(=O)N1C(C(=O)NCCN1C(=O)S/C(=C\c3ccccc3F)C1=O)CS2 (configuration not stated),6.01% (inactive)
7,OCCNCCOc1ccc(Cl)c(Cl)c1,-2.77% (inactive)
8,Cc1sc(NC(=O)c2ccc3ncsc3c2)c(C(N)=O)c1C,7.92% (inactive)
9,CNC(C)C#Cc1ccc2sc3cc(OC)c(OC)cc3c(=O)c2c1 (configuration not stated),38.7% (active)
10,Cc1ccc(C)c(OCCC(=O)OCC(=O)c2ccc3c(c2)NC(=O)CO3)c1,0.406% (inactive)
11,O=C(N/N=C/c1ccccn1)c1ccc(S(=O)(=O)N2CCCCCC2)cc1,3.77% (inactive)
12,CC(C)N1CCc2c(sc(NC(=O)Cc3ccccc3)c2C#N)C1,156% (active)
13,CCOC(=O)c1c(-c2ccccc2)oc2ccc(OCC(N)=O)cc12,0.113% (inactive)
14,O=C(NCCc1c[nH]c2ccccc12)C(=O)NCC1CCCO1 (configuration not stated),0.222% (inactive)
15,COc1ccc2nc(N3CCCC(O)C3)c(C#N)cc2c1 (configuration not stated),57.2% (active)
16,O=c1[nH]snc1-c1c(Cl)cccc1Cl,2.52% (inactive)
17,COc1ccc2oc(=O)c(C(=O)N3CCCC3)cc2c1,0.715% (inactive)
18,O=C1CCc2cc(S(=O)(=O)Nc3ccc(C(F)(F)F)cc3)cc3c2N1CC3,-3.26% (inactive)
19,O=C(NC(Cc1ccccc1)C(=O)N1CCCC(C(F)(F)F)C1)c1ccccc1 (configuration not stated),-0.899% (inactive)
20,CCS(=O)(=O)c1ccc(-c2cccc(NC(=O)c3ccc(Br)o3)c2)nn1,2.1% (inactive)
21,O=C(Cc1ccc(Br)cc1)NCCc1ccccc1,5.4% (inactive)
22,CC1=C(C(=O)Nc2ccccc2)C(c2ccco2)C(C#N)=C(SCC(N)=O)N1 (configuration not stated),-0.887% (inactive)
23,Cc1ccccc1NC(=O)NNC(=O)OC(C)(C)C,3.65% (inactive)
24,CCCCN(C1CCS(=O)(=O)C1)S(=O)(=O)c1ccc(C(C)C)cc1 (configuration not stated),0.359% (inactive)
25,COC(=O)c1sc(NC(=O)c2ccc(OC)cc2OC)nc1C,-3.52% (inactive)

row,SMILES,inhibition
1,CCc1cccc(NC(=O)COC(=O)C2CCN(c3ccc(C(F)(F)F)cn3)CC2)c1,-2.11% (inactive)
2,CN1CCN(c2ccc(NC(=O)c3ccc4c(c3)[nH]c(=O)n4Cc3ccc(F)cc3)cc2)CC1,0.81% (inactive)
3,O=C(c1ccc(F)c(S(=O)(=O)N2CCOCC2)c1)N(CCc1ccccc1)Cc1ccccc1,7.49% (inactive)
4,O=C(Nc1ccccc1N1CCCC1)c1ccc(F)c(S(=O)(=O)N2CCOCC2)c1,1.55% (inactive)
5,COc1cccc(NC(=O)CSc2nccn(-c3ccc4c(c3)OCCO4)c2=O)c1,-2.91% (inactive)
6,Cn1nccc1C(=O)NC1CCCc2c1cnn2-c1ccccc1F (configuration not stated),1.44% (inactive)
7,COC(=O)C1=C(C)N(c2ccc(Br)cc2)C(=O)/C1=C\c1ccco1,5.89% (inactive)
8,CN(C)C(CNC(=O)c1cccc(S(=O)(=O)Nc2ccc(Br)cc2)c1)c1ccco1 (configuration not stated),-0.145% (inactive)
9,COc1ccc(N2CCN(C(=O)/C(C#N)=C/c3ccccc3)CC2)cc1,-3.23% (inactive)
10,O=C(Cc1nc2ccccc2[nH]c1=O)c1ccc(Cl)cc1,39% (active)
11,CC(=O)Nc1ccc(/C=C/C(=O)c2ccccc2)cc1,-0.329% (inactive)
12,Cc1cccc(N2CCN(C(=O)CCS(=O)(=O)c3ccc4c(c3)NC(=O)C(C)S4)CC2)c1C (configuration not stated),1.94% (inactive)
13,Cc1csc(NC(=O)CSc2nc(=O)cc(N)n2-c2ccc(F)cc2)n1,1.41% (inactive)
14,O=C(COc1cccc2c1CCNC2=O)NC1CCCCC1,-2.21% (inactive)
15,Cc1nn(CC(=O)Nc2ccc(F)cc2)c(=O)c2ccccc12,0.000866% (inactive)
16,COCc1ccc(C(=O)N2CCc3c([nH]c4ccccc34)C2c2ccccn2)s1 (configuration not stated),0.202% (inactive)
17,CCOC(=O)C1CCN(Cc2c(C(=O)N3CCOCC3)nc3c(C)cccn23)CC1,-0.645% (inactive)
18,COC(=O)c1ccc(C(=O)Nc2cc(Cl)ccc2Cl)cc1NC(=O)c1ccccc1C,2.78% (inactive)
19,Cc1cccn2c(=O)c3cc(C(=O)NCC4CCCO4)c(=N)n(Cc4ccc(F)cc4)c3nc12 (configuration not stated),188% (active)
20,CC(C)Oc1ccc(S(=O)(=O)N2CCOCC2)cc1NC(=O)C1CSC2(C)CCC(=O)N12 (configuration not stated),-2.87% (inactive)
21,CCCCN1C(=O)CCC(C(=O)O)C1c1ccc(OC)cc1 (configuration not stated),-1.74% (inactive)
22,COC(=O)c1ccc(C(=O)OC)c(NC(=S)N2CCCCC2)c1,55.3% (active)
